{"source": "PubChem BioAssay AID1572", "about": "(National Center for Advancing Translational Sciences (NCATS), 2009)", "note": "Results filed as inconclusive are left out. The source made the active and inactive calls. The call rests on the fitted dose curve; in most records, active means well fitted curve in either direction with a large enough effect; inconclusive means small, poorly fitted or top-dose-only effect; inactive means flat fitted curve, though single readings scatter.", "data": [{"assay": "Total Fluorescence Confirmation Counterscreen for Inhibitors of the Interaction of Thyroid Hormone Receptor and Steroid Receptor Coregulator 2", "conditions": "Texas Red total fluorescence, TRbeta/SRC2 FP artifact counterscreen; series mostly up to 92.2 µM; total fluorescence change, both ways: at the top concentration", "method_in_brief": "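Flags fluorescent or light-absorbing compounds: after 5 hr at ambient temperature, 0.6 uM TRbeta LBD plus 20 nM SRC2 Texas Red (1uM T3, 5% DMSO) read at 555/632 nm; TF = S + 2P from parallel and perpendicular channels.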", "values": [{"smiles": "Cc1ccc(OC(=S)Nc2ccc(O)cc2)cc1", "total fluorescence change, both ways": "-1.98% (inactive)"}, {"smiles": "Cn1cc(/C=C2\\SC(=S)N(NC(=O)c3ccccc3)C2=O)c2ccccc21", "Potency": "70.8 µM [fluorescent] (active)"}, {"smiles": "CC1(C)CC(=O)C(N=Nc2cccc(S(=O)(=O)N3CCOCC3)c2)=C(O)C1", "total fluorescence change, both ways": "-1.25% (inactive)"}, {"smiles": "Cc1nnc(SCC(=O)Nc2ccc(N(C)C)cc2)[nH]c1=O", "total fluorescence change, both ways": "4.51% [at 184 µM] (inactive)"}, {"smiles": "COC(=O)c1ccccc1-c1ccc(C(c2c(C)[nH][nH]c2=O)c2c(C)[nH][nH]c2=O)o1", "total fluorescence change, both ways": "4.88% (inactive)"}, {"smiles": "C=CCSc1nnc2n(-c3ccccc3OC)c(=O)c3c4c(sc3n12)CCC4", "total fluorescence change, both ways": "3.26% (inactive)"}, {"smiles": "CCN(C(=O)C1CCCN(c2ncnc3onc(-c4ccc(F)cc4)c23)C1)c1ccccc1", "note": "(centres undefined)", "total fluorescence change, both ways": "5.18% [at 184 µM] (inactive)"}, {"smiles": "Nc1cc(N)c(OCC(F)(F)F)cc1OCC(F)(F)F", "total fluorescence change, both ways": "7.18% (inactive)"}, {"smiles": "COC(=O)/C(=C/Nc1ccc(O)cc1)[N+](=O)[O-]", "total fluorescence change, both ways": "4.79% (inactive)"}, {"smiles": "CCCc1cc(=O)[nH]c(=S)[nH]1", "total fluorescence change, both ways": "-2% (inactive)"}, {"smiles": "Cc1cc2ccccc2n1CCNC(=O)C(C)Oc1ccccc1", "note": "(centres undefined)", "total fluorescence change, both ways": "6.98% (inactive)"}, {"smiles": "CCc1ccc2c(c1)c1nc(C)sc1n2CC", "total fluorescence change, both ways": "0.366% (inactive)"}, {"smiles": "Cn1c(-c2ccc(=O)[nH]c2)nc2ccccc21", "total fluorescence change, both ways": "5.74% (inactive)"}, {"smiles": "C=CCNC(=O)/C(C#N)=C\\c1cc(Cl)c(OCC)c(OC)c1", "total fluorescence change, both ways": "-0.935% (inactive)"}, {"smiles": "O=C(O)/C=C/C(=O)Nc1ccc(OC(F)(F)F)cc1Br", "total fluorescence change, both ways": "10.6% (inactive)"}, {"smiles": "O=C(Nc1nc2ccc(Cl)cc2s1)c1ccc(N2CCCCC2)c([N+](=O)[O-])c1", "total fluorescence change, both ways": "2.3% (inactive)"}, {"smiles": "CN1CCc2ccc3c4c2[C@]1(C)Cc1cccc(c1-4)OCO3", "Potency": "100 µM [fluorescent] (active)"}, {"smiles": "CCCc1nc2c(=O)n(C)c(=O)nc-2n(C)n1", "total fluorescence change, both ways": "4.23% (inactive)"}, {"smiles": "CCOC(=O)C(NC(=O)Nc1ccc(O)cc1)(c1ccccc1)C(F)(F)F", "note": "(centres undefined)", "total fluorescence change, both ways": "6.83% (inactive)"}, {"smiles": "CC1=NN(c2ccc(F)cc2)C(=O)C1C(c1cccc(O)c1)c1c(C)[nH]n(-c2ccc(F)cc2)c1=O", "note": "(centres undefined)", "total fluorescence change, both ways": "-16.4% (inactive)"}, {"smiles": "CN(C(=S)Nc1cccnc1)c1ccc(O)cc1", "total fluorescence change, both ways": "5.43% (inactive)"}, {"smiles": "Cc1ccccc1Nc1cc2ccccc2c(=O)[nH]1", "Potency": "inactive"}, {"smiles": "Nc1cc(-c2ccncc2)c[nH]c1=O", "Potency": "inactive"}, {"smiles": "COc1ccc(C(=O)/C=C/Nc2ccc(S(=O)(=O)Nc3ncccn3)cc2)cc1", "total fluorescence change, both ways": "8.18% (inactive)"}]}]}
